The campaign covered roughly 63,000 compounds. About 1,100 (1.7%) were called active. The sample holds actives, similar compounds and a random draw of the others, so the mix is not that of the screen.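 Rule for the calls: active = compounds whose percent cytotoxicity in the single-dose primary screen, scaled between solvent and toxic-drug controls, exceeds 50; inactive = the rest.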 Results with a measured potency or affinity are listed apart.
assay: cytotoxicity in KRAS-transformed pancreatic duct cells, primary screen, cell-based, fluorescence, HTS (AID 431); settings: HPDE-C7K KRASV12 cells, Alamar Blue viability, 48 h; at 10 µM; stronger effect = higher value;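 note: 0% = DMSO solvent wells and 100% = doxorubicin-treated wells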

SMILES	cytotoxicity
CN1CCN(c2nc(Nc3cccc(C(F)(F)F)c3)nc(N3CCOCC3)n2)CC1	52.3% (active)
CS(=O)(=O)N1CCCC(c2nc(-c3ccc(S(=O)(=O)NCc4ccccc4)cc3)no2)C1 (configuration not stated)	-5.6% (inactive)
Cc1ccc2c(c1)c1ncnc(N3CCN(c4ccccc4)CC3)c1n2C	9.4% (inactive)
O=C(NCCc1ccccc1)c1cnn2c(C(F)F)cc(C3CC3)nc12	6.9% (inactive)
COC(=O)C(NC(C)=O)(Nc1ccccc1)C(=O)OC	27.5% (inactive)
Cc1cc(S(=O)(=O)N2CCC(NC(=O)C34CC5CC(CC(C5)C3)C4)CC2)ccc1-n1cnnn1	-5.5% (inactive)
CCCc1nc(N2CCCC2)c(C#N)c2c1CCCC2	87.9% (active)
Cc1cc(C)n(-c2nnc(C)n2/N=C/c2cc(Br)ccc2OCc2ccccc2)n1	65.2% (active)
Cc1ccc(-n2c(Cc3cccn3C)nnc2SCC(=O)Nc2nnc(C)s2)cc1	-0.8% (inactive)
CS(=O)(=O)NCCCc1ccccc1	-3.7% (inactive)
Cc1oc2cc(O)ccc2c(=O)c1-c1cnn(-c2ccccc2)c1	22.6% (inactive)
O=C(NC1CC2CCCC(C1)N2C1CC1)NC12CC3CC(CC(C3)C1)C2 (configuration not stated)	5.1% (inactive)
COc1ccc(-c2nnc(SCC(=O)Nc3sc4c(c3C#N)CCC4)n2CC2CCCO2)cc1 (configuration not stated)	-1.4% (inactive)
CC1(C(=O)NC2CCCC2)CCC(=O)N1CCC1=CCCCC1 (configuration not stated)	-21.1% (inactive)
Clc1ccccc1CN(Cc1ccccc1)c1ncnc2nc[nH]c12	115% (active)
O=C(c1ccccc1C(=O)N1CCN(c2ccccc2F)CC1)N1CCN(c2ccccc2F)CC1	4% (inactive)
CCc1c(C)nc2ncnn2c1N1CCCC(C(=O)NCCc2ccccc2)C1 (configuration not stated)	2.2% (inactive)
C=CCn1c(SCC(=O)NCc2ccco2)nnc1-c1ccc2ccccc2n1	16.6% (inactive)
COC(=O)c1ccc(CN(c2ccc(C)cc2)S(=O)(=O)c2ccc3c(c2)OCCO3)o1	7.1% (inactive)
CCOc1cccc(OCCOCCN2CCCC2)c1	-6.3% (inactive)
O=C1CC(c2ccco2)CC(O)=C1C=NCCN1CCNCC1 (configuration not stated)	-12.7% (inactive)
c1ccc(Cn2nnc3c(N4CCCCCC4)ncnc32)cc1	-2.6% (inactive)
CCc1nc2oc3cc(OC)ccc3c(=O)c2c(=O)n1Cc1ccco1	-11.3% (inactive)
CCOc1ccccc1NC(=O)Cn1nnc(C(=O)Nc2ccccc2Cl)c1N	3.6% (inactive)
CCN(CCCNC(=O)c1[nH]c(C)c(C(C)=O)c1C)c1ccccc1	11.4% (inactive)
Cc1sc(NC(=O)c2ccco2)c(C(c2cccnc2)N2CCN(c3ccc(F)cc3)CC2)c1C (configuration not stated)	1.9% (inactive)
COc1ccc(-n2ncc3c(N4CCN(c5cc(C)ccc5C)CC4)ncnc32)cc1	15.6% (inactive)

Source: PubChem BioAssay AID431 (Sanford-Burnham Center for Chemical Genomics, 2006)
